# Measured values reported in publication PMC7862700, “An all-to-all approach to the identification of sequence-specific readers for epigenetic DNA modifications on cytosine”.
# Experiments:
# Assay in all cases: DAPPL (digital affinity profiling via proximity ligation, sequencing); 10 mM Tris-HCl pH 7.5, 50 mM NaCl, 1 mM DTT, 4% glycerol, room temperature, 30 min; GST-TFs on glutathione beads, 16-mer random dsDNA library, 0.1% formaldehyde crosslink after washing; high values mean tight binding
# FEV = biological target: T1, FEV (Homo sapiens, UniProt Q99581 1-238); conditions: protein: recombinant; tags: N-terminal GST; dsDNA, one strand shown
# T1 sequence: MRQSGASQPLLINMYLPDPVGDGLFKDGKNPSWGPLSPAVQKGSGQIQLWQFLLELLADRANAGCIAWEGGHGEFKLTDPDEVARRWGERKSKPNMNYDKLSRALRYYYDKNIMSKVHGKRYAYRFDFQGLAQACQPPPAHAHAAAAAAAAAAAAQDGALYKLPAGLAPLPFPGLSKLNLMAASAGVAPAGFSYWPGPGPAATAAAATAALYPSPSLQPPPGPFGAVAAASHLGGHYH
# Outline: (§1)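 Beads coated with glutathione captured GST-fused human transcription factors that had been expressed in yeast, and the factors were then given DNA barcodes and pooled with a tag-only sample. The pools were incubated with 200 nmole of a random double-stranded 16-mer DNA library in Tris/NaCl/DTT/glycerol buffer for 30 min at room temperature, washed, crosslinked with 0.1% formaldehyde and proximity-ligated with BsaI/T4 ligase at 37 °C for 1 h. PCR amplification and Illumina NextSeq500 sequencing came last. Binding signal is each hexamer's read frequency for a factor divided by its frequency for the tag-only sample.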
# ETV5 = ETV5 (Homo sapiens, UniProt P41161 1-510); conditions: protein: recombinant; tags: N-terminal GST; dsDNA, one strand shown
# Outline: as §1
# HSF1 = HSF1 (Homo sapiens, UniProt Q00613 1-529); conditions: protein: recombinant; tags: N-terminal GST; chain copies: 3; dsDNA, one strand shown
# Outline: as §1
# SPIC = biological target: T2, SPIC (Homo sapiens, UniProt Q8N5J4 1-248); conditions: protein: recombinant; tags: N-terminal GST; dsDNA, one strand shown
# T2 sequence: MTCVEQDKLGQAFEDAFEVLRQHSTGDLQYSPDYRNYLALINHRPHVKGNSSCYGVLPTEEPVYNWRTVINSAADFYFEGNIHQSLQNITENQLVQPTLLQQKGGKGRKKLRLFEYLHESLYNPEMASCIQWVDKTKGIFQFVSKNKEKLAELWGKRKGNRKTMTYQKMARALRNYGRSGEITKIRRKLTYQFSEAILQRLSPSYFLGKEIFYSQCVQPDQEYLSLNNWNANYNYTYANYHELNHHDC
# Outline: as §1
# ELF4 = ELF4 (Homo sapiens, UniProt Q99607 1-663); conditions: protein: recombinant; tags: N-terminal GST; dsDNA, one strand shown
# Outline: as §1
# ELK4 = biological target: T3, ELK4 (Homo sapiens, UniProt P28324-2 1-405); conditions: protein: recombinant; tags: N-terminal GST; dsDNA, one strand shown
# T3 sequence: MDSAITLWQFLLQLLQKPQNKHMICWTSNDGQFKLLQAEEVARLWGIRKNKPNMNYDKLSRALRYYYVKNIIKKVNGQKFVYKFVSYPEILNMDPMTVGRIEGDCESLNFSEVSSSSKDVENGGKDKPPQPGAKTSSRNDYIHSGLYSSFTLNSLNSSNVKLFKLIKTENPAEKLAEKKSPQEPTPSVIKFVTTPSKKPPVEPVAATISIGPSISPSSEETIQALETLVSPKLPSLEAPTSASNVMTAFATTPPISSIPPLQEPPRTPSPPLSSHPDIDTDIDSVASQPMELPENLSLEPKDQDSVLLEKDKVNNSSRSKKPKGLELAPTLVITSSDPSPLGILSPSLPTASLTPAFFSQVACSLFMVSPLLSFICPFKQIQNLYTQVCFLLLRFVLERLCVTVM
# Outline: as §1
# ETV2 = biological target: T4, ETV2 (Homo sapiens, UniProt O00321 1-342); conditions: protein: recombinant; tags: N-terminal GST; dsDNA, one strand shown
# T4 sequence: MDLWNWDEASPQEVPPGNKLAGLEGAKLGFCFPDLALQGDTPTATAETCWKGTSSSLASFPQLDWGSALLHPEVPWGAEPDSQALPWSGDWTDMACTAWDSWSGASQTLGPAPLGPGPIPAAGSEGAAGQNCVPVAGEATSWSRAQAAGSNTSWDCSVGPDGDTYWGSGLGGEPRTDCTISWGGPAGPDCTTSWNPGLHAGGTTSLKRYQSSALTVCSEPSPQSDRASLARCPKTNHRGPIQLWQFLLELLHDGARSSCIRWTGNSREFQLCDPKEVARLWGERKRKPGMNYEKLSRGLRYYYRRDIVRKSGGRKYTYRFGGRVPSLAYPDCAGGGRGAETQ
# Outline: as §1
# ELF3 = biological target: T5, ELF3 (Homo sapiens, UniProt P78545 1-371); conditions: protein: recombinant; tags: N-terminal GST; dsDNA, one strand shown
# T5 sequence: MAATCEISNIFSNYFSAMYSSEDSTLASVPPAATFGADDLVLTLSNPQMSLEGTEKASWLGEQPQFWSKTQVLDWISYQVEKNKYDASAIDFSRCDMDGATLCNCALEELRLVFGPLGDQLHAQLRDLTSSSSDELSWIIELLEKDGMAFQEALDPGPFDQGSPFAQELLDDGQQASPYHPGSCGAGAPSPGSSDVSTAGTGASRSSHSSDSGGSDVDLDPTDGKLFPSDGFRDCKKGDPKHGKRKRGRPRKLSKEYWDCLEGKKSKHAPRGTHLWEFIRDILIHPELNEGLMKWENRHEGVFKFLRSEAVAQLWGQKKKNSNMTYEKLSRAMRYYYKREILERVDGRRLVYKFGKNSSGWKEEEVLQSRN
# Outline: as §1
# CRX = CRX (Homo sapiens, UniProt O43186 1-299); conditions: protein: recombinant; tags: N-terminal GST; dsDNA, one strand shown
# Outline: as §1
# ETV1 = ETV1 (Homo sapiens, UniProt P50549 1-477); conditions: protein: recombinant; tags: N-terminal GST; dsDNA, one strand shown
# Outline: as §1
# ERF = biological target: T6, ERF (Homo sapiens, UniProt P50548 1-548); conditions: protein: recombinant; tags: N-terminal GST; dsDNA, one strand shown
# T6 sequence: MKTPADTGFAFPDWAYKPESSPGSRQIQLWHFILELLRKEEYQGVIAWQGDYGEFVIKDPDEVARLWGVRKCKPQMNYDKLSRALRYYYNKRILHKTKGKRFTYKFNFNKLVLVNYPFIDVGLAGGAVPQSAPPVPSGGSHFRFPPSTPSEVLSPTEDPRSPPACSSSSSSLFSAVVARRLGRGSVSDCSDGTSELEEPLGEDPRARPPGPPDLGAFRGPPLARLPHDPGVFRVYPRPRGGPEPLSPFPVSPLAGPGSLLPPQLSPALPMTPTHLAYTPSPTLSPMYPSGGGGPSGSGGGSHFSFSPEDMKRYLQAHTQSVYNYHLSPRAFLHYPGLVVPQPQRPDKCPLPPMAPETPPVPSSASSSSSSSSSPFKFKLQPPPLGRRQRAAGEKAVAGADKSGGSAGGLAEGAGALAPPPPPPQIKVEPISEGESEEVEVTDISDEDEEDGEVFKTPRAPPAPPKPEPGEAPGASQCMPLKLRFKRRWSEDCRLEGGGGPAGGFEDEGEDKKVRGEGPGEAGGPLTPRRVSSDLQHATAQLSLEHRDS
# Outline: as §1
# ETV3L = biological target: T7, ETV3L (Homo sapiens, UniProt Q6ZN32 1-361); conditions: protein: recombinant; tags: N-terminal GST; dsDNA, one strand shown
# T7 sequence: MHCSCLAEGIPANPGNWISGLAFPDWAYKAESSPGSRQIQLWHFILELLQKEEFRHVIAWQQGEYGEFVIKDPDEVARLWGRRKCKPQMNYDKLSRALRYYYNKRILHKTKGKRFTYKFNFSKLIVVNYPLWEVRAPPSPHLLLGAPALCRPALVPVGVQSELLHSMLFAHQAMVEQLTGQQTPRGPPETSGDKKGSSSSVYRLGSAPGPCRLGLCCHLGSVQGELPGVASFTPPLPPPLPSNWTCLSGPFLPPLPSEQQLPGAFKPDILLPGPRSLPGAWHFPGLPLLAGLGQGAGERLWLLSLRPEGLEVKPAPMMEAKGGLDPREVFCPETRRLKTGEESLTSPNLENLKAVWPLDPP
# Outline: as §1
# ETS2 = biological target: T8, ETS2 (Homo sapiens, UniProt P15036 1-469); conditions: protein: recombinant; tags: N-terminal GST; dsDNA, one strand shown
# T8 sequence: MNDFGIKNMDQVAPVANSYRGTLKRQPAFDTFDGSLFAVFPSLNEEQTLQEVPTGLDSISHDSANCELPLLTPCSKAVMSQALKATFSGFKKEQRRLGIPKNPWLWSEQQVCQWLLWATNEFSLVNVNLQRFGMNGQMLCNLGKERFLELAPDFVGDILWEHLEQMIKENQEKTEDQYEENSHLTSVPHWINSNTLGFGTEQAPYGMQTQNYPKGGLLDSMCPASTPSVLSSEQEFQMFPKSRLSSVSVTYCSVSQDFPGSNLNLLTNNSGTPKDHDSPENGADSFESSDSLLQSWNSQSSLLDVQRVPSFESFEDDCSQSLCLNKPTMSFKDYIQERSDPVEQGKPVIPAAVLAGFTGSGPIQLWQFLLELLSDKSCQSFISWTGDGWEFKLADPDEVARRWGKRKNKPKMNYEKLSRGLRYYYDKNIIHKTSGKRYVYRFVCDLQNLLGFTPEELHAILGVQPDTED
# Outline: as §1
# SPDEF = biological target: T9, SPDEF (Homo sapiens, UniProt O95238 1-335); conditions: protein: recombinant; tags: N-terminal GST; dsDNA, one strand shown
# T9 sequence: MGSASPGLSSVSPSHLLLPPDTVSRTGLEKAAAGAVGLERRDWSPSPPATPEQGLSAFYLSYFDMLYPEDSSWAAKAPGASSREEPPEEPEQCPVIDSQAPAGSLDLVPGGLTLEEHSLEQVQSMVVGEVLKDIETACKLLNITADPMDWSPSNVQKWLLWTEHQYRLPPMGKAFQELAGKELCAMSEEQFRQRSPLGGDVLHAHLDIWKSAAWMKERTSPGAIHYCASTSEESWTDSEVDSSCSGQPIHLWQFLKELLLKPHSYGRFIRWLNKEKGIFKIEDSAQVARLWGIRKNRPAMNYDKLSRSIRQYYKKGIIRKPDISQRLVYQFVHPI
# Outline: as §1
# ETV7 = biological target: T10, ETV7 (Homo sapiens, UniProt Q9Y603 1-341); conditions: protein: recombinant; tags: N-terminal GST; dsDNA, one strand shown
# T10 sequence: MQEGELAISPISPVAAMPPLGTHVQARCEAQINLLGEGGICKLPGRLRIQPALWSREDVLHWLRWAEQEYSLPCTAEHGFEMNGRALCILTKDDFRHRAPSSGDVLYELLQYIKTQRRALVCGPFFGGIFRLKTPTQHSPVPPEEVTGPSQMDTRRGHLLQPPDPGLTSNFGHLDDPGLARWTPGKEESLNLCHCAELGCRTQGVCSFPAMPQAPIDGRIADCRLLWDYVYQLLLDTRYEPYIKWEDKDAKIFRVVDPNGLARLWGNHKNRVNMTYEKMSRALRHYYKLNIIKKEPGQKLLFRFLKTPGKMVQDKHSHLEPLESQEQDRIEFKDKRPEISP
# Outline: as §1
# ELF5 = biological target: T11, ELF5 (Homo sapiens, UniProt Q9UKW6-2 1-255); conditions: protein: recombinant; tags: N-terminal GST; dsDNA, one strand shown
# T11 sequence: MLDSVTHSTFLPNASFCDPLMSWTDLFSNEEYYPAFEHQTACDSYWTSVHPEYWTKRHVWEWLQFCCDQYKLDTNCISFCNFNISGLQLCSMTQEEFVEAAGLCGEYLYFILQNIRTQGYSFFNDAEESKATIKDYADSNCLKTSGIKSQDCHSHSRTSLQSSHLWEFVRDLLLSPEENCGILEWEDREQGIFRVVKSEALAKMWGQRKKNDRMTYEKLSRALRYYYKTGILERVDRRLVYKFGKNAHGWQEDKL
# Outline: as §1
# ETV3 = biological target: T12, ETV3 (Homo sapiens, UniProt P41162-2 1-143); conditions: protein: recombinant; tags: N-terminal GST; dsDNA, one strand shown
# T12 sequence: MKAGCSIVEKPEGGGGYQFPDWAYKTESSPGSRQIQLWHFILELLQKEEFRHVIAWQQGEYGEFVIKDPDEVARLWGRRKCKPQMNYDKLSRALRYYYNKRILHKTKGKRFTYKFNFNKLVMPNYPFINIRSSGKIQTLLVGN
# Outline: as §1
# ETV6 = ETV6 (Homo sapiens, UniProt P41212 1-452); conditions: protein: recombinant; tags: N-terminal GST; dsDNA, one strand shown
# Outline: as §1
# Chain of ETV5 (P41161 whole entry): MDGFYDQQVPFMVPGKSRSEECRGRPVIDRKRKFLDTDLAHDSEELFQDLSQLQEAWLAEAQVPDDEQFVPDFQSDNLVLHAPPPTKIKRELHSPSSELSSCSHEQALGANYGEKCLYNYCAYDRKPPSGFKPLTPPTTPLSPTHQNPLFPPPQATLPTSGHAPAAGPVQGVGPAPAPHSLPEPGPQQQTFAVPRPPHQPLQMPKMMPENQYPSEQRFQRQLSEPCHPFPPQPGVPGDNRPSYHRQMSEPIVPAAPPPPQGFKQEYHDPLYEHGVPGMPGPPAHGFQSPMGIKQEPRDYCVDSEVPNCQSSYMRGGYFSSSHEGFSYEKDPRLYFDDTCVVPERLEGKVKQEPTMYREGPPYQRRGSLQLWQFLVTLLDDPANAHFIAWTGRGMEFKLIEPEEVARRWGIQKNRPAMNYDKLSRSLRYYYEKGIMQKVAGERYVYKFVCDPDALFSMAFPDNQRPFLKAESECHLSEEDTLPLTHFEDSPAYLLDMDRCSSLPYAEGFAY
# Chain of HSF1 (Q00613 whole entry): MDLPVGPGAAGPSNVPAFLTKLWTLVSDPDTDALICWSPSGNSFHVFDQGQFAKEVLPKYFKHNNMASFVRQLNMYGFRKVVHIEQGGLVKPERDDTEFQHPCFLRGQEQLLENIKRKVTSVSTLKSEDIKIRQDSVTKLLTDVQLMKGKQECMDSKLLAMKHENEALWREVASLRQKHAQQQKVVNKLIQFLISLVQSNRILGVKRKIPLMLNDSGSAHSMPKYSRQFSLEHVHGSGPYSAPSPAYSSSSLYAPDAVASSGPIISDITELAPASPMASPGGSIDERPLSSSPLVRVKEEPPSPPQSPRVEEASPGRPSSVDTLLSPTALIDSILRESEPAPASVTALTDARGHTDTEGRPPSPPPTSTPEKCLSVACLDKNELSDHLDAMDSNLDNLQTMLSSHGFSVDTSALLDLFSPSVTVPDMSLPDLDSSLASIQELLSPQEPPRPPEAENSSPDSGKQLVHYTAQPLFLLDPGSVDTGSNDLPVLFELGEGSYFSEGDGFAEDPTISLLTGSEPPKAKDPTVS
# Chain of ELF4 (Q99607 whole entry): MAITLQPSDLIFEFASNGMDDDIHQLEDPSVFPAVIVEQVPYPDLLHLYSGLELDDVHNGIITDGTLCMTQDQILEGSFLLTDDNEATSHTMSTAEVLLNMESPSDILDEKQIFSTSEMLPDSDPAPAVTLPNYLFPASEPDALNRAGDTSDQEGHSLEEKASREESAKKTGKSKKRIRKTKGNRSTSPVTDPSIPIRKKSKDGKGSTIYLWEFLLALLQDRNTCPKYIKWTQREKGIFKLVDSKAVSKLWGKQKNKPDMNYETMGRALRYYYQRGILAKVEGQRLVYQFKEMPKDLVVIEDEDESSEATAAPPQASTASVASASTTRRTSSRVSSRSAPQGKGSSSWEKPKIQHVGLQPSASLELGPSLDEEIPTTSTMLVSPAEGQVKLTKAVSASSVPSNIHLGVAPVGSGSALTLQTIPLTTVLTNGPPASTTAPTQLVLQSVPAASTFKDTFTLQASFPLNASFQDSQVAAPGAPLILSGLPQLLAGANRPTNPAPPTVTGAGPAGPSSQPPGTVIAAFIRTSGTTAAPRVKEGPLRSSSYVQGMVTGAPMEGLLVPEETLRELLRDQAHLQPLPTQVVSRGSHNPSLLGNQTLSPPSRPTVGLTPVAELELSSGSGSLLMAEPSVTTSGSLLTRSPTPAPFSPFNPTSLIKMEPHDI
# Chain of CRX (O43186 whole entry): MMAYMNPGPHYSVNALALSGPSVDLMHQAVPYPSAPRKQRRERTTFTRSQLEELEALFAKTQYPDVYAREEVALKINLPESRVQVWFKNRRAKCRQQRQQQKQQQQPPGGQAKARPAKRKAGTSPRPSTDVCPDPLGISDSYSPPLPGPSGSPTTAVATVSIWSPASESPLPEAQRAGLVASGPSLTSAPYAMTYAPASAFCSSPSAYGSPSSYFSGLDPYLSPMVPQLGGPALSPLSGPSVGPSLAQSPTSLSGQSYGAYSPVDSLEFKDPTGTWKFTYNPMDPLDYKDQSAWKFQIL
# Chain of ETV1 (P50549 whole entry): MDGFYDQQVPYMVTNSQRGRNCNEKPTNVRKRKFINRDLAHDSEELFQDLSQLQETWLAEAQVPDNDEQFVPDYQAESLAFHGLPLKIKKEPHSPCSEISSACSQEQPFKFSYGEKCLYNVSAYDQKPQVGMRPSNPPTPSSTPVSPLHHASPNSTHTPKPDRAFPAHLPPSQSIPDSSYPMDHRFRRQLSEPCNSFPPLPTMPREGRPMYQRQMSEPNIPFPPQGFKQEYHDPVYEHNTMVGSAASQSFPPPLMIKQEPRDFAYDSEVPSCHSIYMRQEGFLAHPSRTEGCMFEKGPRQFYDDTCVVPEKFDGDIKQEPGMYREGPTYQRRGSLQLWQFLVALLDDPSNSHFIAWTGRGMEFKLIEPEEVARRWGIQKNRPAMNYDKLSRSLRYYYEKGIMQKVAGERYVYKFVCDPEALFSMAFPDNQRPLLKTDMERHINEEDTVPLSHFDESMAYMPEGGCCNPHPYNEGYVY
# Chain of ETV6 (P41212 whole entry): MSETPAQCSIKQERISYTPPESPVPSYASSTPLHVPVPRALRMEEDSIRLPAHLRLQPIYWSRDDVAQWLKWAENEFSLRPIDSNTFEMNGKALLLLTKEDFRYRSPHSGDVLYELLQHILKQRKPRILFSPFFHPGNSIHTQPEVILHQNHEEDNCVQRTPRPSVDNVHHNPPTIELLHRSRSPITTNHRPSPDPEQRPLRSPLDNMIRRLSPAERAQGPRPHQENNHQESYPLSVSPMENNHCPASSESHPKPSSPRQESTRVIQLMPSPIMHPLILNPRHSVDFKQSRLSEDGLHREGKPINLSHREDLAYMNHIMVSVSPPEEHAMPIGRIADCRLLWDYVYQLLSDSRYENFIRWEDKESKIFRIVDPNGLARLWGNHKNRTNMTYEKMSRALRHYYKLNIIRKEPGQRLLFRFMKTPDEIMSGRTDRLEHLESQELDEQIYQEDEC
sequence,measurement,setting,value
ATGAAT,binding signal,FEV,"1.07 fold enrichment (6-mer frequency, TF over GST control)"
same,binding signal,ETV5,"1.1 fold enrichment (6-mer frequency, TF over GST control)"
same,binding signal,HSF1,"1.19 fold enrichment (6-mer frequency, TF over GST control)"
same,binding signal,SPIC,"1.31 fold enrichment (6-mer frequency, TF over GST control)"
same,binding signal,ELF4,"1.14 fold enrichment (6-mer frequency, TF over GST control)"
same,binding signal,ELK4,"1.13 fold enrichment (6-mer frequency, TF over GST control)"
same,binding signal,ETV2,"1.04 fold enrichment (6-mer frequency, TF over GST control)"
same,binding signal,ELF3,"1.08 fold enrichment (6-mer frequency, TF over GST control)"
same,binding signal,CRX,"1.2 fold enrichment (6-mer frequency, TF over GST control)"
same,binding signal,ETV1,"1.16 fold enrichment (6-mer frequency, TF over GST control)"
same,binding signal,ERF,"1.16 fold enrichment (6-mer frequency, TF over GST control)"
same,binding signal,ETV3L,"1.14 fold enrichment (6-mer frequency, TF over GST control)"
same,binding signal,ETS2,"1.17 fold enrichment (6-mer frequency, TF over GST control)"
same,binding signal,SPDEF,"1.06 fold enrichment (6-mer frequency, TF over GST control)"
same,binding signal,ETV7,"1.19 fold enrichment (6-mer frequency, TF over GST control)"
same,binding signal,ELF5,"1.09 fold enrichment (6-mer frequency, TF over GST control)"
same,binding signal,ETV3,"1.2 fold enrichment (6-mer frequency, TF over GST control)"
same,binding signal,ETV6,"1.15 fold enrichment (6-mer frequency, TF over GST control)"
